Compounds with a hit are over-represented: about 3.5% of the library has one in this group of screens.
FBW7 activator = human FBW7 E3 ligase activation, primary screen; Q969H0; AlphaScreen FBW7–phospho-cyclin E peptide binding, activator screen; normalized activity (activation), % at 26.1 µM; hit rate 0.13% among 650,000; AID 1259310; in the data active = normalized activity above about 1.9%;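 also: purified mutant Fbw7 with reduced substrate affinity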
Target sequence (Q969H0 whole entry, looked up): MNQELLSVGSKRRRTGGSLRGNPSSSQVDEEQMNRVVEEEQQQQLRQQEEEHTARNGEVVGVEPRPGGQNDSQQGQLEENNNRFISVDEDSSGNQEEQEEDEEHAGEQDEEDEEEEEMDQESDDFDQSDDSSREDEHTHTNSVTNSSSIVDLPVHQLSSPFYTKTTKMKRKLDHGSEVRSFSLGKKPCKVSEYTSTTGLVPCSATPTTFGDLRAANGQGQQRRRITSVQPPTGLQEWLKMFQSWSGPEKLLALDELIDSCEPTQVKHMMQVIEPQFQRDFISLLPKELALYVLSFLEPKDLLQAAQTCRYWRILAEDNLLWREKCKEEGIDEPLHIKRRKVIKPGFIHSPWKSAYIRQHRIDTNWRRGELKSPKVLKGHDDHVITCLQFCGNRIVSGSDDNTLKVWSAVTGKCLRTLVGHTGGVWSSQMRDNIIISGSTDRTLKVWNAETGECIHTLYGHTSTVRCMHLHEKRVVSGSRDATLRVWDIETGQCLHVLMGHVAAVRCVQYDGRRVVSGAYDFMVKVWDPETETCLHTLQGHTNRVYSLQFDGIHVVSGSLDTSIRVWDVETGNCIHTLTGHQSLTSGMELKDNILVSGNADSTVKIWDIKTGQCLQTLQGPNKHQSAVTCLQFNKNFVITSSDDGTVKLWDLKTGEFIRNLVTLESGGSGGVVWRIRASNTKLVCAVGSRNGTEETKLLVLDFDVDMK
TEAD-YAP block = TEAD-YAP interaction inhibition | HEK-TIYL cells, TEAD-Gal4/YAP UAS-luciferase luminescence | inhibition, % at 9.12 µM | hit rate 1.4% among 640,000; in the data active = inhibition above about 32%;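 also: 0% = median of test compound wells and 100% = reference inhibitor wells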
GPR151 ag = activators of human GPR151 | Q8TDV0 | PathHunter beta-arrestin GPR151 cells, luminescence | activation, % at 11.2 µM | hit rate 1% among 650,000; in the data active = activation above about 4.9%;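 also: 0% = median of compound wells and 100% = cells with positive control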
MITF inh = blocks human microphthalmia-associated transcription factor | AlphaScreen MITF homodimerization, bead proximity signal | inhibition, % at 2.6 µM | hit rate 0.91% among 650,000; in the data active = inhibition above about 50%;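 also: 0% = vehicle wells with protein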
* marks the source's active call; other numbers are inactive results.

SMILES	FBW7 activator	TEAD-YAP block	GPR151 ag	MITF inh
COc1c(-c2cnn(C)c2)ccc2cnc(Nc3ccc(-n4cnc(N5CCOCC5)n4)cc3)nc12	-0.1	80.8*	-0.7	14.9
CN1C(C(=O)Nc2sc3c(c2C#N)CCC3)=CC(c2ccc(F)cc2)=NS1(=O)=O	-0.3	7.7	1.7	11.1
O=C(Cn1cnc2ccccc21)N1CCN(Cc2csc(-c3ccccc3)n2)CC1	-0.1	45.9*	1.5	20.9
COc1ccc2sc(N(Cc3cccnc3)C(=O)c3cccc(C)c3)nc2c1	0.0	40.0*	2.2	-9.0
CCn1c(SCc2ccccc2)nnc1C1CCCN(C(=O)N2CCOCC2)C1 (configuration not stated)	-0.1	15.1	0.1	0.3
CCCN1CCc2nnc(C(CC(C)C)NC(=O)COC)n2CC1 (configuration not stated)	-0.1	-3.2	0.8	7.5
COc1ccc(N(C(C)C(=O)Nc2cc([N+](=O)[O-])ccc2OC)S(C)(=O)=O)cc1 (configuration not stated)	-0.3	50.5*	-0.4	1.4
O=C(Nc1ccc(O)cc1)c1cccc(N2C(=O)c3cccc([N+](=O)[O-])c3C2=O)c1	-0.1	15.2	-0.9	-7.6
CC(=O)NCC1(c2ccccc2)SC(NC(C)=O)=NN1C(C)=O (configuration not stated)	0.4	60.2*	-0.3	16.1
CC[C@H](C)[C@@H]1NC(=O)[C@H]2CN(C(=O)c3cc(Cl)cc(Cl)c3)CCN2C1=O	0.0	4.6	0.3	-19.3
O=S(=O)(NCC1CCCO1)c1ccc(Oc2ccc(S(=O)(=O)NCC3CCCO3)cc2)cc1 (configuration not stated)	0.3	58.9*	0.1	14.9
CCS(=O)(=O)c1ncc(Cl)c(C(=O)Nc2ccccc2Br)n1	0.0	36.3*	0.2	-2.4
COc1cc(/C=C(/NC(=O)c2ccccc2)C(=O)Nc2ccccc2Br)cc(OC)c1OC	0.4	13.2	0.5	-5.4
CCc1c(-c2ccccc2)n(CCO)c2nc3c(c(=O)n(C)c(=O)n3C)n12	0.1	64.3*	2.2	18.3
CC(C)n1cnc2c(NCc3nc4ccccc4[nH]3)nc(-c3ccc(C(=O)N4CCN(C)CC4)cc3)nc21	0.4	65.4*	-1.2	6.8
O=C1C(=O)c2ncccc2-c2cccnc21	-1.8	74.5*	-0.2	57.2*
O=C(O)c1cccc(COc2ccc(CO)cc2Br)c1	0.1	84.5*	-12.6	7.0
O=C(CCCc1nc(-c2ccc(Cl)cc2)no1)NC1CCCC1	-0.1	33.9*	1.0	-11.2
COc1cccc(NC(=S)N/N=C/c2ccc(O)cc2)c1	-0.1	60.0*	-0.8	-2.7
O=C(Nc1ccc2c(c1)OCCO2)C(=O)Nc1cccc2ncccc12	0.2	-2.3	0.1	8.0
Cc1ccccc1-c1nc(CSCC(=O)N2CCOCC2)c(C)o1	-0.1	11.8	0.7	-2.6
O=C(O)COc1ccccc1/C=C1\C(=O)NC(=O)N(c2cccc([N+](=O)[O-])c2)C1=O	-0.2	0.4	-1.6	54.8*
COc1ccc(/C(C)=N/NC(=S)NCCc2ccccc2)c(O)c1	0.3	2.4	-0.7	87.3*
Cc1ccc(S(=O)(=O)Nc2ccccc2/C=N\n2cnnc2)cc1	-0.1	48.2*	0.0	2.5
Cc1cnc(Nc2ccc(N3CCOCC3)cc2)nc1NCCOc1ccccc1	0.0	47.9*	2.8	14.2
SMILES	FBW7 activator	TEAD-YAP block	GPR151 ag	MITF inh
COc1cccc(/C=N/NC(=S)Nc2cccc(F)c2)c1O	-0.2	40.2*	-0.4	57.7*
CCCCOC(=O)c1ccc(Nc2nc(C)c([N+](=O)[O-])c(Nc3ccc(C(=O)OCCCC)cc3)n2)cc1	0.1	-0.4	1.5	-3.8
c1ccc(-c2nc3c(c(N4CCCC4)n2)CN(Cc2cccnc2)CC3)cc1	0.0	-5.3	-0.7	2.4
CSc1cccc2sc(NC(=O)c3c(F)cccc3F)nc12	-0.2	2.5	0.4	-16.2
CC(=O)Nc1ccc(C(=O)N2CCOCC2)cc1	0.6	6.8	-0.8	13.5
c1ccc(CN2CCC(N3CCN(C4CC5CCC4C5)CC3)CC2)cc1 (configuration not stated)	-0.1	4.6	1.9	34.8
COc1ccc(C(=O)CSc2nc3scc(-c4ccccc4)c3c(=O)n2-c2ccccc2)cc1OC	1.9*	-4.0	-0.2	23.1
CN(C)c1ccc(/C=C/c2cc[n+](C)c3ccccc23)cc1	-0.5	91.7*	-2.4	49.7
CN(CC1COCCO1)C(=O)c1cc(COc2ccc3ncccc3c2)on1 (configuration not stated)	0.2	50.0*	2.7	0.8
O=C1N/C(=C/c2ccc(-c3cccc(F)c3)o2)C(=O)N1c1ccccc1	0.7	-16.1	2.4	0.5
CNC(=O)c1ncccc1Nc1cc(Nc2ccc3c(c2)CCC(=O)N3)ncc1C(F)(F)F	-0.1	35.2*	1.2	-8.1
Nc1ccc2oc(-c3ccccc3)nc2c1	-0.1	-35.2	-4.3	1.5
COc1ccc(N2C(=O)NC3CC2(C)Oc2c(OC)cccc23)cc1 (configuration not stated)	0.0	9.9	0.5	4.0
Cc1cc(Br)cc(/C=N\NC(=O)c2ccc(N)cc2)c1O	-0.5	65.5*	0.1	-4.1
CCN(CC)c1ccc(/C=N/N2C(=O)c3ccccc3C2=O)cc1	0.0	9.2	-0.3	-2.2
CC1CN/C(=C/C(=O)C(C)(C)C)C(=O)N1 (configuration not stated)	0.0	-8.8	-2.0	-6.6
O=C(NCc1ccccn1)C(=O)Nc1ccc(Cl)cc1	-0.1	-34.4	0.5	-8.6
CCOc1ccc(/C(O)=C2/C(=O)C(=O)N(Cc3cccnc3)C2c2ccc(C)cc2)cc1C (configuration not stated)	0.0	-5.5	0.2	-6.8
COc1cccc(C(=O)NCc2nnc(SCC(=O)N3N=C(c4cccs4)CC3c3ccc(C)cc3)n2-c2ccccc2)c1 (configuration not stated)	-0.1	6.7	0.6	-12.2
COc1ccccc1OCc1nnc(SCC(=O)NC(C)(C)C)n1C	0.2	-1.1	2.7	0.0
CC(=O)Nc1cccc(-c2cnc3c(NCCc4cccnc4)nccn23)c1	0.4	64.7*	-2.2	13.2
NC(=O)c1ccccc1Nc1cc(NC(=O)Cc2ccc(F)c(F)c2)ncc1F	0.0	14.8	1.3	-3.8
O=C(/C=C/c1ccco1)NC(=S)Nc1ccc(Br)cn1	0.0	-17.9	0.2	15.5
COC(=O)c1sc2nc(N)c(C#N)c(-c3ccc(Cl)cc3)c2c1N	-0.1	2.7	0.4	5.1
COc1cc2c(cc1OC)C(COc1ccc([N+](=O)[O-])cc1)N(C(=O)/C=C/c1cc(OC)c(OC)c(OC)c1)CC2 (configuration not stated)	-0.1	10.0	0.1	1.9
